# Sampled rows, rich in hits. Any-hit rate of the full collection: about 3.4%.
# NRP1-CendR mod – NRP-1/CendR interaction modulation. O14786. FAM-RPARPAR peptide binding to NRP-1, fluorescence polarization. inhibition, % at 25 µM. 0.85% of 360,000 active. AID 602438;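 active means inhibition or corrected inhibition above about 18%, plus a signal ratio from 0.5 to 1.5, limit read from the data, passing the limit was not always enough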
# ADAM10 inh – inhibitors of human ADAM10; O14672; recombinant ADAM10, EDANS/DABCYL FRET peptide cleavage, 3 h; inhibition, % at 7 µM; 0.62% of 370,000 active;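 active means inhibition above a per-campaign cutoff equal to the mean of compounds falling between control-based bounds plus 3 SD, cut at about 20% in these data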;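 further: 0% = DMSO wells while the 100% control is not disclosed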
# sPLA2-III inh – Inhibits HGIII-sPLA2 liposome hydrolysis, primary screen | 0.56% of 370,000 active | QFRET BODIPY PC-A2 liposome hydrolysis, fluorescence | Q9NZ20 | inhibition, % at 12.2 µM;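 active means inhibition above mean plus 3 SD of compounds lying within the high and low control bounds, cut at about 19% in these data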;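 further: 0% = median of test compound wells and 100% = no enzyme DMSO wells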
# proKLK7 act – activates the human kallikrein-7 zymogen; purified proKLK7, EDANS-DABCYL substrate fluorescence; 100% is mature enzyme control, 0% vehicle; activation, % at 7 µM; 0.9% of 370,000 active;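 active means activation above the mean of all tested compounds plus 3 SD, computed per campaign excluding outliers beyond control limits, cut at about 13% in these data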
# Target sequence (P49862 whole entry, looked up): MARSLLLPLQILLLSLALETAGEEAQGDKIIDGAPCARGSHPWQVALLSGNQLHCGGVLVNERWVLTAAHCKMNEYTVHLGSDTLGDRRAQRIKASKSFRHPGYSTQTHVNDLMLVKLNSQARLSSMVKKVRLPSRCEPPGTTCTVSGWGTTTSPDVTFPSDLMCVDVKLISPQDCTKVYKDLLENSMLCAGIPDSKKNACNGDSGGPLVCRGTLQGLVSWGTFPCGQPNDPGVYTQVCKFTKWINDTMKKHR
# ADAM17 inh – ADAM17 inhibition, QFRET primary screen; P78536; recombinant ADAM17, EDANS/DABCYL FRET peptide cleavage; inhibition, % at 6.95 µM; 0.83% of 370,000 active;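 active means inhibition above the mean of compounds lying between control limits plus 3 SD, set per campaign, cut at about 8.5% in these data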;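 further: 0% = DMSO-only wells as the low control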
# * marks the source's active call; other numbers are inactive results; i = inactive; nt = no result given.
SMILES,NRP1-CendR mod,ADAM10 inh,sPLA2-III inh,proKLK7 act,ADAM17 inh
CCCCC1=CC2=CC(=O)C(C)(OC(=O)CC)C(=O)C2=CN1C(CO)CO (stereo unspecified),35.3*,-13.1,6.0,-0.4,-4.8
CCOC(=O)C1=C(O)/C(=C/c2ccc(-c3ccccc3C(=O)O)o2)SC1=Nc1ccc(C)cc1,-207.1,-1.5,1.3,0.1,-2.2
O=C(O)c1cc([N+](=O)[O-])ccc1Oc1ccccc1,26.2*,-13.2,0.9,0.1,2.8
COc1ccc(/C=C2\C(=O)OCc3cc(OC)c(OC)cc32)cc1OC,25.2*,6.1,5.8,0.2,1.5
COC(=O)C1CCCN1S(=O)(=O)c1ccccc1NC(=O)c1cc(OC)c(OC)c(OC)c1 (stereo unspecified),3.0,-1.4,-11.5,0.8,0.5
COc1ccc(/C=N/N=C2/CC(C)(C)Cc3n[nH]c(=O)cc32)cc1,49.6*,-6.4,-2.8,0.4,-3.4
CC(C)(C)c1ccc(C2(C)NC(=O)N(CC(=O)NCc3cccs3)C2=O)cc1 (stereo unspecified),-1.0,7.1,-3.1,-0.4,5.4
COC(=O)c1ccc(Cn2nnc3c(=O)[nH]c(C4CCCN(S(=O)(=O)c5cccc(Cl)c5)C4)nc32)cc1 (stereo unspecified),27.3*,6.8,-3.6,-0.8,-5.2
COc1cccc2cc(-c3nc4ccccc4o3)c(=O)oc12,29.6*,-18.1,5.3,-1.0,-7.9
O=C(NCC(c1ccccc1)c1ccccc1)[C@H](Cc1ccccc1)NC1(C(=O)NC2CCCCC2)CCCCCC1,nt,-0.9,11.8,nt,-0.3
O=C(CSc1nnc(-c2ccccn2)n1-c1ccccc1)c1ccc(F)cc1,nt,-6.0,-18.0,-0.1,1.1
Cc1cc(NC(=O)c2ccc(S(=O)(=O)Nc3ccccc3)cc2)no1,27.1*,-2.2,-20.0,0.4,0.2
O=C(c1cc2c(s1)-c1ccccc1OC2)N1CCN(c2ccccc2)CC1,0.6,-237.5,-6.7,-5.2,-62.0
C/C=C/C(=O)N1CCc2cc(S(=O)(=O)N(C)Cc3ccco3)ccc21,nt,8.2,6.6,0.5,-0.8
O=C(COCc1cc(-c2ccc3c(c2)OCO3)on1)N1CCN(c2cccc(C(F)(F)F)c2)CC1,19.0*,5.6,-2.8,0.3,-0.5
CCCCCCCCC[n+]1cccc2c3ccccc3ccc21,33.0*,nt,nt,nt,nt
Cn1nc(C(C)(C)C)cc1N1C(=O)CCC1(C)C(=O)Nc1ccc2ccccc2c1 (stereo unspecified),23.9*,-11.7,2.7,0.3,-3.4
CCCCN1C2=NC(c3ccccc3)CN2c2ccccc21 (stereo unspecified),-5.4,-0.9,-3.6,0.7,1.0
CCOc1ccc(-c2cc(C(=O)N/N=C/c3cccnc3)c3ccccc3n2)cc1,-3.9,-214.2,-5.2,-13.2,-90.6
CSCC(C)N1CCC(n2nccc2NC(=O)CCOc2ccccc2)CC1 (stereo unspecified),21.9*,-4.6,-3.7,-0.9,-0.9
COc1cc(O)c(C(CC(=O)N2CCCCC2)c2ccc(N(C)C)cc2)c(OC)c1 (stereo unspecified),-4.9,-0.2,-0.9,0.4,-4.6
CC(COc1ccc(Br)cc1)CN1CCC(C(O)(c2ccccc2)c2ccccc2)CC1 (stereo unspecified),nt,-1.5,-17.6,-0.2,5.8
CC(=O)NC(c1cc(F)c2cccnc2c1O)C1CC1 (stereo unspecified),26.5*,-7.7,0.6,-0.4,-0.3
COc1ccc(C(=O)COc2ccc3ccc(=O)oc3c2)cc1,5.0,-32.4,-2.5,1.9,-13.6
C[C@@H]1CN([C@H](C)CO)C(=O)Cc2cc(NC(=O)Nc3ccccc3)ccc2O[C@@H]1CN(C)Cc1ccc2c(c1)OCO2,14.3,20.5*,-44.5,0.8,4.2
SMILES,NRP1-CendR mod,ADAM10 inh,sPLA2-III inh,proKLK7 act,ADAM17 inh
O=C(OCc1cn(Cc2ccccc2)nn1)N1CCOCC1,nt,1.5,7.7,0.3,-0.6
CCC1C(=O)Nc2ccccc2N1C(=O)COc1ccccc1 (stereo unspecified),25.9*,-3.6,-4.0,0.5,-1.3
CCc1ccc(-c2cc3c(=O)n(CC(=O)NCCCN4CCN(CC)CC4)nc(C)n3n2)cc1,24.1*,-5.2,2.4,0.0,-0.9
Cc1nnc(NC(=O)CCn2c(=O)oc3ccc(Cl)cc32)s1,-11.6,-4.0,10.4,-0.1,-0.3
Nn1c(SCC(=O)NC2CCCCC2)nnc1-c1cc(-c2ccccc2)n[nH]1,nt,3.2,-2.2,0.3,4.4
NC(=O)C1=C[C@H](c2ccc(C(F)(F)F)cc2)C[C@H](OCCCCO)O1,10.9,-2.6,-2.9,-0.1,-5.0
CC(C)n1ncc2c(C(=O)Nc3ccc(S(N)(=O)=O)cc3)cc(C3CC3)nc21,45.6*,-91.4,-8.3,11.1,-31.9
Cc1cc(NC(=O)CCC(=O)NNC(=O)c2ccc(C(C)(C)C)cc2)no1,35.7*,0.8,-9.3,-0.4,-4.0
CCOC(=O)c1cc(-c2ccccc2)sc1NC(=S)Nc1cccc(C)n1,43.3*,3.5,3.4,0.4,-3.0
COc1ccc(S(=O)(=O)N(C)C[C@H]2Oc3ccc(NC(=O)Nc4ccc(C(F)(F)F)cc4)cc3C(=O)N([C@H](C)CO)C[C@@H]2C)cc1,3.7,29.1*,-42.5,0.8,11.5*
CCCn1nc2cc(C(=O)NCc3ccc(OC(F)(F)F)cc3)ccc2c1OCC,18.8*,i,-17.0,-12.3,-200.3
O=C(NCCc1c[nH]c2ccccc12)OCc1cn(-c2ccccc2Cl)nn1,nt,-4.0,-72.2,-0.1,-5.9
CCc1cc(Cn2nc(-c3ccccc3)cc2C(=O)NCc2cccs2)on1,-0.8,37.1*,-17.4,0.8,16.3*
COc1ccc(-n2c(SCC(=O)Nc3ccc(S(=O)(=O)Nc4nccs4)cc3)nnc2-c2ccco2)cc1,nt,6.8,-36.6,-0.3,4.9
CC(=O)CC[C@H]1CC[C@]2(CCCN(C(=O)C3CCCC3)C2)O1,nt,-5.9,3.8,0.3,-3.4
O=C(COc1ccc2c3c(c(=O)oc2c1)CCCC3)NCCN1CCOCC1,24.5*,nt,nt,nt,nt
C#CCN1C(=O)[C@]2(NCCc3c2[nH]c2ccc(OC)cc32)c2cc(F)ccc21,nt,0.3,-0.6,0.1,-5.1
C=C(C)Cn1c(SCC(=O)N/N=C(\C)c2ccc(Br)cc2)nnc1-c1ccc(Br)cc1,nt,4.0,10.7,-0.5,-1.8

# Source: PubChem (several laboratories)
